Measurements published in PubChem BioAssay (Tox21).
A number with no mark means an inactive call. Inconclusive results are not listed. A call without a number means that no potency is given here. Calls of active or inactive are those of the source. Unless noted, the call rests on the fitted dose curve.

Assays:
[1] = Nuclear factor erythroid 2-related factor 2/antioxidant responsive element (Nrf2/ARE) small molecule agonists: luciferase reporter gene qHTS assay in human keratinocytes (AID 1919969); further: nearly all actives have a fitted effect of over 35% in size; further: potency means the concentration at half of the fitted maximal effect
[2] = target: Gonadotropin-releasing hormone receptor (Homo sapiens) (UniProt P30968); test: Human gonadotropin-releasing hormone receptor (GnRHR) small molecule agonists, calcium flux assay in GnRHR-HEK293 cells (AID 1920063); further: nearly all actives have a fitted effect of over 35% in size; further: potency means the concentration at half of the fitted maximal effect
Summary of the method: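 Agonist mode: compounds at 15 concentrations, in triplicate, went onto calcium dye-loaded GnRHR-HEK293 cells. Intracellular calcium was then followed as 480/540 nm fluorescence at 1 s intervals over 3 min.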

[3] = target: KiSS-1 receptor (Homo sapiens) (UniProt Q969F8); test: Human kisspeptin (KISS1R) small molecule agonists, calcium flux assay in KISS1R-HEK293 cells (AID 1920064; active means well fitted activation curve with a large enough effect in the repeat runs; further: potency means the concentration at half of the fitted maximal effect)
Summary of the method: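 Agonist mode: intracellular calcium rise tracked at 1 s intervals over 3 min (480/540 nm) immediately after compound addition to dye-loaded KISS1R-HEK293 stable cells. Each compound tested at 15 concentrations in triplicate.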

[4] = G protein-coupled receptor (GPCR) small molecule agonists, calcium flux assay: HEK293 wild type cell line counter screen (AID 1920065); further: potency means the concentration at half of the fitted maximal effect
Summary of the method: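 Calcium flux counter screen: compound added in agonist mode at 15 concentrations in triplicate to dye-loaded parental HEK293 cells. Fluorescence (480/540) read kinetically for 3 min; ATP served as positive control.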

[5] = p53 small molecule agonists, cell-based qHTS assay with rat liver microsomes (AID 1963578)
Summary of the method: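 p53RE-bla cells, 4,000/well, pre-incubated 5 h, then given compounds plus rat liver microsomes (0.5 mg/mL final) and NADPH (0.5 mg/mL final). Incubation 16 h at 37 C; beta-lactamase reporter read by LiveBLAzer fluorescence after 2 h at room temperature.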

[6] = p53 small molecule agonists, cell-based qHTS assay with human liver microsomes: qHTS cell viability counter screen (AID 1963579); further: nearly all actives have a fitted effect of over 45% in size; further: potency means the concentration at half of the fitted maximal effect
Summary of the method: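 p53RE-bla cells, 4,000/well, dosed 5 hours after plating, with human liver microsomes (0.5 mg/mL final) plus NADPH (0.5 mg/mL final), 16 hours at 37 C. Viability read as CellTiter-Glo luminescence after 30 min at room temperature.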

[7] = p53 small molecule agonists, cell-based qHTS assay with rat liver microsomes: qHTS cell viability counter screen (AID 1963580); further: nearly all actives have a fitted effect of over 45% in size
Summary of the method: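 Rat liver microsome (0.5 mg/mL final) and NADPH (0.5 mg/mL final) co-incubation with compounds for 16 h at 37 C on HCT-116 p53RE-bla cells; cytotoxicity taken from intracellular ATP luminescence.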

[8] = target: 5-hydroxytryptamine receptor 2A (Homo sapiens) (UniProt P28223); test: 5-hydroxytryptamine receptor 2A (HTR2A) small molecule antagonists, cell-based qHTS assay (AID 1963586); further: nearly all actives have a fitted effect of over 45% in size
Summary of the method: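 CHO cells stably expressing human HTR2A were plated for 18 h at 37 C, then loaded with calcium dye for 1 h. Compounds were preincubated 5 min at room temperature before DOI (4 nM solution) was added. Kinetic fluorescence was read for 3 min.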

[9] = target: 5-hydroxytryptamine receptor 2A (Homo sapiens) (UniProt P28223); test: 5-hydroxytryptamine receptor 2A (HTR2A) small molecule agonists, cell-based qHTS assay (AID 1963587); further: nearly all actives have a fitted effect of over 30% in size; further: potency means the concentration at half of the fitted maximal effect
Summary of the method: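 Kinetic calcium-flux fluorescence (2 min, 1 sec intervals) after compound addition in agonist mode. HTR2A-CHO cells were cultured 18 h, then dye-loaded 1 h at 37 C.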

[10] = target: Muscarinic acetylcholine receptor M1 (Homo sapiens) (UniProt P11229); test: Cholinergic receptor muscarinic 1 (CHRM1) small molecule antagonists, cell-based qHTS assay (AID 1963588); further: nearly all actives have a fitted effect of over 40% in size
Summary of the method: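 Compounds were tested at 15 concentrations in three independent runs. Dye-loaded CHRM1-CHO cells were exposed 5 min at room temperature before stimulation by acetylcholine added at 50nM. Intracellular calcium was read kinetically on FDSS for 3 min.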

[11] = target: Muscarinic acetylcholine receptor M1 (Homo sapiens) (UniProt P11229); test: Cholinergic receptor muscarinic 1 (CHRM1) small molecule agonists, cell-based qHTS assay (AID 1963589); further: nearly all actives have a fitted effect of over 35% in size; further: potency means the concentration at half of the fitted maximal effect
Summary of the method: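 Agonist-mode calcium-flux screen: compounds at 15 concentrations, three independent runs, were pin-transferred onto dye-loaded human CHRM1-CHO cells. Fluorescence was then recorded kinetically every second over minutes.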

[12] = target: Beta-2 adrenergic receptor (Homo sapiens) (UniProt P07550); test: Adrenergic beta2 receptor (ADRB2) small molecule antagonists, cell-based qHTS assay (AID 1963592); further: series mostly up to about 92 µM; nearly all actives have a fitted effect of over 50% in size
Summary of the method: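 Assay format: CHO-ADRB2 cells, 18-20hr seeding at 37C/5% CO2, then compound plus 1nM isoproterenol agonist mix for 0.5hr RT. Homogeneous time-resolved fluorescence cAMP detection after 1hr, expressed as 665/615 nm ratio.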

[13] = target: Beta-2 adrenergic receptor (Homo sapiens) (UniProt P07550); test: Adrenergic beta2 receptor (ADRB2) small molecule agonists, cell-based qHTS assay (AID 1963593);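 further: CHO cells stably overexpressing human ADRB2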
Summary of the method: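 CHO cells stably over-expressing ADRB2 were plated overnight at 37C, then dosed with compounds plus a stimulation mix containing 100uM IBMX and 25uM Ro-20-1724 for 0.5hr at room temperature. cAMP was measured by HTRF competition, 1hr.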

[14] = target: D(2) dopamine receptor (Homo sapiens) (UniProt P14416); test: Dopamine D2 receptor (DRD2) small molecule agonists, cell-based qHTS assay (AID 1963594); further: nearly all actives have a fitted effect of over 35% in size
Summary of the method: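 cAMP accumulation in DRD2-HEK293 cells measured by HTRF after 1 h detection; compounds added 10 min before NKH477 (200nM […]) forskolin-analogue stimulation, 30 min at room temperature, with Ro20-1724 present at 0.1 mM final.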

[15] = target: D(2) dopamine receptor (Homo sapiens) (UniProt P14416); test: Dopamine D2 receptor (DRD2) small molecule antagonists, cell-based qHTS assay (AID 1963595; active means well fitted inhibition curve with a large enough effect in the signal ratio in the repeat runs, with a control signal flat; the % refers to the signal ratio)
Summary of the method: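 In this cell-based antagonist screen, compounds act for 10 min at room temperature before a 30 min challenge with 12 nM quinpirole and 200 nM NKH477. cAMP is quantified by HTRF competition in DRD2-HEK293 cells containing 0.1 mM Ro20-1724.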

[16] = p53 small molecule agonists, cell-based qHTS assay: qHTS cell viability counter screen (AID 1963581); further: nearly all actives have a fitted effect of over 45% in size
Summary of the method: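 Counter screen read by CellTiter-Glo luminescence (ATP content, 30 min at room temperature), run in the same wells as the beta-lactamase reporter read. HCT-116 p53RE-bla cells saw compounds for 16 h at 37 C.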

[17] = cAMP Responsive Elements (CRE) small molecule agonists, cell-based qHTS assay (AID 1963590)
Summary of the method: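 Agonist mode: compound added to CRE-bla HEK 293T cells (2,000/well, 18 h after plating) for 3 h at 37 C/5% CO2. Reporter activity detected via FRET beta-lactamase substrate, 2 h room-temperature loading.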

[18] = p53 small molecule agonists, cell-based qHTS assay (AID 1963582; active means well fitted activation curve with a large enough effect in the signal ratio in the repeat runs, not every such curve was filed as active; the % refers to the signal ratio)
Summary of the method: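 Read-out is beta-lactamase FRET fluorescence after 2 h at room temperature with LiveBLAzer B/G substrate. p53 response element-bla cells were treated 16 h at 37 C with compounds in DMSO, added 5 h after seeding.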

[19] = cAMP Responsive Elements (CRE) small molecule antagonists, cell-based qHTS assay (AID 1963591; active means well fitted inhibition curve with a large enough effect in the signal ratio in the repeat runs, not every such curve was filed as active; the % refers to the signal ratio)
Summary of the method: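 Antagonist mode: compounds are added alongside the adenylyl cyclase activator NKH477 (0.25 uM final) to CRE-bla HEK293T cells for 3 h. LiveBLAzer FRET substrate, 2 h at room temperature, reports bla expression.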

Chain of Beta-2 adrenergic receptor (Homo sapiens) (P07550 whole entry, looked up): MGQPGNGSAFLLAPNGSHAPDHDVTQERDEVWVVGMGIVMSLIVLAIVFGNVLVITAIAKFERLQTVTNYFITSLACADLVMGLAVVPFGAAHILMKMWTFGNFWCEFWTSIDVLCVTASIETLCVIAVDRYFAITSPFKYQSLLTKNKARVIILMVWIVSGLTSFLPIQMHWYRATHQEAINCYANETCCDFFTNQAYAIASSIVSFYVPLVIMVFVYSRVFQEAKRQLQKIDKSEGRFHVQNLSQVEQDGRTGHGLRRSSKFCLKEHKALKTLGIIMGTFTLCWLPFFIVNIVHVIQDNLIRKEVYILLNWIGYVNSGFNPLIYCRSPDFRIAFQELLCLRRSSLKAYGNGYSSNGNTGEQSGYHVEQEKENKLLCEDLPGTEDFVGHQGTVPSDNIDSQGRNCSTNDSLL
Chain of D(2) dopamine receptor (Homo sapiens) (P14416 whole entry, looked up): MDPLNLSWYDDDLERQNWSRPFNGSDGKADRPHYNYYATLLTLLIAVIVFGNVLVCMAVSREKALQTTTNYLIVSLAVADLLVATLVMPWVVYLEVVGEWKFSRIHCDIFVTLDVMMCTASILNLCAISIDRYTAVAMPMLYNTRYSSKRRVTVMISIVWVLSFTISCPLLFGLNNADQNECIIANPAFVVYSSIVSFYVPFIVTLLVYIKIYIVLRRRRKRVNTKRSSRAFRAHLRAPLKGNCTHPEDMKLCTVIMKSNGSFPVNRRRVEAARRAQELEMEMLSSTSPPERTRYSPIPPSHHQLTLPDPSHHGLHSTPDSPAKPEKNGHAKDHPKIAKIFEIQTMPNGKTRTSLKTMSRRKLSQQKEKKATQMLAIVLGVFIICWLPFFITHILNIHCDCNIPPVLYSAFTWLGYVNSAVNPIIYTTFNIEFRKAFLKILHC
Chain of KiSS-1 receptor (Homo sapiens) (Q969F8 whole entry, looked up): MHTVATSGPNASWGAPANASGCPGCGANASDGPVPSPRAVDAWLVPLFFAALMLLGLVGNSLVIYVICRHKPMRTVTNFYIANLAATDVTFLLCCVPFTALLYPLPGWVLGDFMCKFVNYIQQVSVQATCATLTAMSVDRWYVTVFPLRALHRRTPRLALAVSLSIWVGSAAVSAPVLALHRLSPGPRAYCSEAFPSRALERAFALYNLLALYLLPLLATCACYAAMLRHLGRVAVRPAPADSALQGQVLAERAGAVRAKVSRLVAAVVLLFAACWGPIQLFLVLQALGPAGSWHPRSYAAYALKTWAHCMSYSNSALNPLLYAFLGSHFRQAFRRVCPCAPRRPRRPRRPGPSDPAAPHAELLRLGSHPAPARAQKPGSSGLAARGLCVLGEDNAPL
Chain of 5-hydroxytryptamine receptor 2A (Homo sapiens) (P28223 whole entry, looked up): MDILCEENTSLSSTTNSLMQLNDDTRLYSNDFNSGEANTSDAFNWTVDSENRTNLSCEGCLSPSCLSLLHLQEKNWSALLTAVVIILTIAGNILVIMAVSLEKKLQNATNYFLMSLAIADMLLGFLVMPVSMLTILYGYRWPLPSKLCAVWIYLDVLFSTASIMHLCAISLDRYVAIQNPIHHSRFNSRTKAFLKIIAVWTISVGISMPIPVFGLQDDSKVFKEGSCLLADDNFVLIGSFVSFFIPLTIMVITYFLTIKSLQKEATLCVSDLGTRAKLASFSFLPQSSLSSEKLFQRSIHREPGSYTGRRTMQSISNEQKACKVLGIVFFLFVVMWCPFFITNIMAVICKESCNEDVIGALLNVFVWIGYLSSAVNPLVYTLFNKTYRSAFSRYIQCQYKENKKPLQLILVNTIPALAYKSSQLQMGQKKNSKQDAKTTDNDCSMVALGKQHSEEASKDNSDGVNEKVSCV
Chain of Muscarinic acetylcholine receptor M1 (Homo sapiens) (P11229 whole entry, looked up): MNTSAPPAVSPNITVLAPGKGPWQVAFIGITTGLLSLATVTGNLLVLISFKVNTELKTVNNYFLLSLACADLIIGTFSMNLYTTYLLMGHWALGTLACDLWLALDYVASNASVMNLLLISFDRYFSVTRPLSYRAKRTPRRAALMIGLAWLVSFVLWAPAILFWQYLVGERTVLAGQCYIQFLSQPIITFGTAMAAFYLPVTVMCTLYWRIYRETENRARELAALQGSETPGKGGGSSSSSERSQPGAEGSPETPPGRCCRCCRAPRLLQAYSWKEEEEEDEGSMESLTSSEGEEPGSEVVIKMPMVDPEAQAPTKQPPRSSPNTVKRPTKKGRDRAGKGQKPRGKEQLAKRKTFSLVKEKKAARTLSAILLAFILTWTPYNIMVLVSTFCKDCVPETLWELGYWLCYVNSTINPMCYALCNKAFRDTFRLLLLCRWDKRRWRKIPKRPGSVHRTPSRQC
Chain of Gonadotropin-releasing hormone receptor (Homo sapiens) (P30968 whole entry, looked up): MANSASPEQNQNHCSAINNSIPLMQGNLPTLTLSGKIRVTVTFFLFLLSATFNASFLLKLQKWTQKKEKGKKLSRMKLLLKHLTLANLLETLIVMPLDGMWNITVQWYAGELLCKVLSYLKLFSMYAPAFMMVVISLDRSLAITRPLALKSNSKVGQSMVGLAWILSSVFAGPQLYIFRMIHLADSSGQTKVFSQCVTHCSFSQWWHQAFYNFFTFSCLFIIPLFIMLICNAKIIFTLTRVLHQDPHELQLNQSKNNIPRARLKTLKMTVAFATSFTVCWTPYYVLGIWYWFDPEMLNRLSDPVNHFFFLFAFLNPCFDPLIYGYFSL

C=CC(=O)OCC1CC2CC1C1CCC(COC(=O)C=C)C21 (centres undefined)
Potency [1]: 24.3 µM (active) | Potency [2]: inactive | Potency [3]: inactive | Potency [4]: inactive | Potency [5]: inactive | Potency [6]: 40.8 µM (active) | Potency [7]: inactive | Potency [8]: inactive | Potency [9]: inactive | Potency [10]: inactive | Potency [11]: inactive | Potency [12]: inactive | Potency [13]: inactive | Potency [14]: inactive | Potency [15]: inactive

CCOc1ccc(OCC)c(Cl)c1
Potency [1]: inactive | Potency [2]: inactive | Potency [3]: inactive | Potency [4]: inactive | Potency [6]: inactive | Potency [7]: inactive | Potency [16]: inactive | Potency [8]: inactive | Potency [9]: inactive | Potency [10]: inactive | Potency [11]: inactive | Potency [17]: inactive | Potency [12]: inactive | Potency [13]: inactive | Potency [14]: inactive | Potency [15]: inactive

CCCCC[Si](OCC)(OCC)OCC
Potency [1]: inactive | Potency [2]: inactive | Potency [3]: inactive | Potency [4]: inactive | Potency [6]: inactive | Potency [7]: inactive | Potency [16]: inactive | Potency [8]: inactive | Potency [9]: inactive | Potency [10]: inactive | Potency [11]: inactive | Potency [17]: inactive | Potency [12]: inactive | Potency [13]: inactive | Potency [14]: inactive | Potency [15]: inactive

COc1cc(Cl)ccc1Oc1ccc(Cl)cc1Cl
Potency [1]: 14.9 µM (active) | Potency [2]: inactive | Potency [3]: inactive | Potency [4]: inactive | Potency [6]: inactive | Potency [7]: inactive | Potency [16]: inactive | Potency [8]: inactive | Potency [9]: inactive | Potency [10]: inactive | Potency [11]: inactive | Potency [12]: inactive | Potency [14]: inactive | Potency [15]: inactive

CC1=CC=C(C(C)C)CC1
Potency [1]: inactive | Potency [2]: inactive | Potency [3]: inactive | Potency [4]: inactive | Potency [6]: inactive | Potency [7]: inactive | Potency [16]: inactive | Potency [18]: inactive | Potency [8]: inactive | Potency [9]: inactive | Potency [10]: inactive | Potency [11]: inactive | Potency [17]: inactive | Potency [19]: inactive | Potency [12]: inactive | Potency [13]: inactive | Potency [14]: inactive | Potency [15]: inactive

CCCCCC[C@@H](O)C/C=C\CCCCCCCC(=O)O
Potency [1]: inactive | Potency [2]: inactive | Potency [3]: inactive | Potency [4]: inactive | Potency [6]: inactive | Potency [7]: inactive | Potency [16]: inactive | Potency [18]: inactive | Potency [8]: inactive | Potency [10]: inactive | Potency [11]: inactive | Potency [12]: inactive | Potency [13]: inactive | Potency [14]: inactive | Potency [15]: inactive

NC(CSCC(=O)O)C(=O)O (centres undefined)
Potency [1]: inactive | Potency [2]: inactive | Potency [3]: inactive | Potency [4]: inactive | Potency [6]: inactive | Potency [7]: inactive | Potency [16]: inactive | Potency [18]: inactive | Potency [8]: inactive | Potency [9]: inactive | Potency [10]: inactive | Potency [11]: inactive | Potency [19]: inactive | Potency [12]: inactive | Potency [14]: inactive | Potency [15]: inactive

OCC1CC=CCC1 (centres undefined)
Potency [1]: inactive | Potency [2]: inactive | Potency [3]: inactive | Potency [4]: inactive | Potency [6]: inactive | Potency [7]: inactive | Potency [16]: inactive | Potency [8]: inactive | Potency [9]: inactive | Potency [10]: inactive | Potency [11]: inactive | Potency [17]: inactive | Potency [19]: inactive | Potency [12]: inactive | Potency [13]: inactive | Potency [14]: inactive | Potency [15]: inactive

Cc1nc2ccc(CN(C)c3ccc(C(=O)N[C@@H](CCC(=O)O)C(=O)O)s3)cc2c(=O)[nH]1
Potency [1]: inactive | Potency [2]: inactive | Potency [3]: inactive | Potency [4]: inactive | Potency [6]: inactive | Potency [7]: inactive | Potency [16]: inactive | Potency [8]: inactive | Potency [9]: inactive | Potency [10]: inactive | Potency [11]: inactive | Potency [17]: inactive | Potency [19]: inactive | Potency [12]: inactive | Potency [14]: inactive

CN1CC[C@H](c2c(O)cc(O)c3c(=O)cc(-c4ccccc4Cl)oc23)[C@H](O)C1
Potency [1]: 0.0841 µM (active) | Potency [2]: inactive | Potency [3]: inactive | Potency [4]: inactive | Potency [5]: inactive | Potency [16]: inactive | Potency [8]: inactive | Potency [9]: inactive | Potency [10]: inactive | Potency [11]: inactive | Potency [12]: inactive | Potency [14]: inactive | Potency [15]: inactive

O=C1OC2(c3ccc(O)cc3Oc3cc(O)ccc32)c2ccc(N=C=S)cc21
Potency [1]: inactive | Potency [2]: 14.1 µM (active) | Potency [3]: 44.4 µM (active) | Potency [4]: 39.6 µM (active) | Potency [6]: inactive | Potency [7]: inactive | Potency [16]: inactive | Potency [18]: inactive | Potency [9]: 17.7 µM (active) | Potency [10]: inactive | Potency [11]: 22.3 µM (active) | Potency [19]: inactive | Potency [13]: inactive

CCOc1ccc2nc(S(N)(=O)=O)sc2c1
Potency [1]: 6.68 µM (active) | Potency [2]: inactive | Potency [3]: inactive | Potency [4]: inactive | Potency [6]: inactive | Potency [7]: inactive | Potency [16]: inactive | Potency [8]: inactive | Potency [9]: inactive | Potency [10]: inactive | Potency [17]: inactive | Potency [19]: inactive | Potency [12]: inactive | Potency [13]: inactive | Potency [14]: inactive | Potency [15]: inactive

CC(=O)SCC(CC(=O)c1ccc(C)cc1)C(=O)O (centres undefined)
Potency [1]: inactive | Potency [2]: inactive | Potency [3]: inactive | Potency [4]: inactive | Potency [6]: inactive | Potency [7]: inactive | Potency [16]: inactive | Potency [8]: inactive | Potency [9]: inactive | Potency [10]: inactive | Potency [11]: inactive | Potency [12]: inactive | Potency [13]: inactive | Potency [14]: inactive | Potency [15]: inactive
